A number with no mark means an inactive call.
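Also: TDF is a line of transformed human dermal fibroblasts of mesenchymal origin.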

The subject of this experiment is TDF. Briefly: H1.0 immunofluorescence intensity relative to DMSO (% of DMSO); higher = stronger H1.0 induction, active = 120 or more. The settings on record: concentration: 10 µM; 24 h. An outline of the steps: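 H1.0 nuclear intensity or cell number is stated as percent of the plate control, based on the median of replicates, and HCC1569 values were smoothed for positional effects. These came from HCC1569 and TDF cells treated with compounds at 10 µM for 24 h at 37 °C in triplicate, then fixed in 3.7% formaldehyde and stained with a rabbit anti-H1.0 antibody, an AlexaFluor 647 secondary and DAPI.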
As for `CCCCCCCCC=CCCCCCCCC(=O)O` [Oleic Acid], the H1.0 immunofluorescence intensity was 91.8.

Take `CCCCCCC=CCCCCCCCC(=O)O` [9(E)-Hexadecenoic acid]: the H1.0 immunofluorescence intensity was 105.

`O=c1ncnc2[nH][nH]cc1-2` [Allopurinol]: the H1.0 immunofluorescence intensity was 97.1.

For `COc1ccc(/C=C\c2cc(OC)c(OC)c(OC)c2)cc1OP(=O)([O-])[O-].[Na+].[Na+]`, the H1.0 immunofluorescence intensity was 197 (active).

On to `CCCCCC(O)C=CC=CCCCCCCCC(=O)O` (stereo unspecified), for which the H1.0 immunofluorescence intensity is 96.4.

Consider `Cl.FC(F)(F)c1cc(COC2CCCNC2c2ccccc2)cc(C(F)(F)F)c1` [L-733,060 hydrochloride], for which the H1.0 immunofluorescence intensity was 108.

As to `Nc1nccc(-c2c(-c3ccc(F)cc3)ncn2C2CCNCC2)n1`, the H1.0 immunofluorescence intensity is 88.6.

Turning to `COc1ccc(/C=C\c2cc(OC)c(OC)c(OC)c2)cc1O` [2-methoxy-5-[(Z)-2-(3,4,5-trimethoxyphenyl)ethenyl]phenol], the H1.0 immunofluorescence intensity is 179 (active).

For `Cc1ccc(NC2=CC(=O)c3sc(C)nc3C2=O)cc1`, the H1.0 immunofluorescence intensity is 122 (active).

For the compound `Cc1ccc(NC(=O)CCCCCC(=O)Nc2ccccc2N)cc1` [N~1~-(2-aminophenyl)-N~7~-(4-methylphenyl)heptanediamide], the H1.0 immunofluorescence intensity was 113.

As for `CC(=O)O.CN=C(N)NCCCC(N)C(=O)O` [NG-Monomethyl-L-arginine acetate], the H1.0 immunofluorescence intensity was 95.6.

For `CC(CN1c2ccccc2Sc2ccccc21)N(C)C.Cl` (stereo unspecified) [Promethazine.HCl], the H1.0 immunofluorescence intensity was 96.1.

Take `CC(=O)C1(O)CCC2C3CCC4=CC(=O)CCC4(C)C3CCC21C` (stereo unspecified) [17- Hydroxyprogesterone]: the H1.0 immunofluorescence intensity was 94.

For the compound `CNc1cc(NS(=O)(=O)c2ccc(N)cc2)nc(NC)n1.Cl.Cl` [Ro 04-6790 dihydrochoride], the H1.0 immunofluorescence intensity was 98.7.

As to `CN(C)CCC=C1c2ccccc2C=Cc2ccccc21.Cl` [Cyclobenzaprine hydrochloride], the H1.0 immunofluorescence intensity is 109.

Consider `CCCCCCCCCC(=O)OCC(CO)OC(=O)CCCCCCCCC` (stereo unspecified) [1,2-Didecanoyl-glycerol (10:0)], for which the H1.0 immunofluorescence intensity is 98.3.

In the case of `COc1ccnc(CS(=O)c2nc3cc(OC(F)F)ccc3[n-]2)c1OC.O.[Na+]` (stereo unspecified), the H1.0 immunofluorescence intensity was 95.7.

In the case of `CC(=O)NC(CSCC=C(C)CCC=C(C)C)C(=O)O` (stereo unspecified), the H1.0 immunofluorescence intensity was 93.

Turning to `CC(NC(=O)C(C#N)=Cc1ccc(O)c(O)c1)c1ccccc1` (stereo unspecified) [Tyrphostin AG 527], the H1.0 immunofluorescence intensity is 87.7.

For the compound `CC1=C2C(=COC(C)C2C)C(=O)C(C(=O)O)=C1O` (stereo unspecified) [Citrinin], the H1.0 immunofluorescence intensity is 101.

For `CC1CCN=C(N)S1.Cl` (racemic), the H1.0 immunofluorescence intensity was 108.

In the case of `CCCCCC=CCC=CCC(O)C=CC=CCCCC(=O)O` (stereo unspecified), the H1.0 immunofluorescence intensity was 96.8.

Turning to `CN(C)CCOC(=O)COc1ccc(Cl)cc1.Cl` [Centrophenoxine hydrochloride], the H1.0 immunofluorescence intensity is 103.

Consider `CCCCCC=CCC=CCCCCCCCC(N)=O` [Linoleamide], for which the H1.0 immunofluorescence intensity is 99.6.

With `CC(=O)NC(CS)C(=O)O` (stereo unspecified) [N-Acetyl-Cysteine], the H1.0 immunofluorescence intensity is 96.3.

For the compound `CCCCCCCCC=CCC=CCC=CCCCC(=O)NCCO` [Mead ethanolamide], the H1.0 immunofluorescence intensity was 108.

As for `Cl.Fc1ccc(C(OCCCc2cnc[nH]2)c2ccc(F)cc2)cc1`, the H1.0 immunofluorescence intensity was 88.3.

Turning to `CC(N)(Cc1ccc(O)c(O)c1)C(=O)O` [L-alpha-Methyl DOPA], the H1.0 immunofluorescence intensity is 91.3.

As to `CCCCCCCCOC(=O)C=Cc1ccc(O)c(O)c1` [n-Octyl caffeate], the H1.0 immunofluorescence intensity is 93.6.

`N=C1Sc2ccccc2C2=NCCCN12`: the H1.0 immunofluorescence intensity is 91.9.

`N#CC(=Cc1ccc(O)cc1)C(N)=C(C#N)C#N` [Tyrphostin AG 112]: the H1.0 immunofluorescence intensity was 95.7.

Take `COC(=O)c1ccc2c(c1)NC(=O)C2=C(Nc1ccc(N(C)C(=O)CN2CCN(C)CC2)cc1)c1ccccc1` [Vargatef]: the H1.0 immunofluorescence intensity is 84.3.

On to `COc1ccc2c(c1OC)C(=O)OC2C1c2c(cc3c(c2OC)OCO3)CCN1C` (racemic), for which the H1.0 immunofluorescence intensity was 105.

Consider `Cc1cccc(C#Cc2ccccc2)n1.Cl` [6-Methyl-2-(phenylethynyl)pyridine hydrochloride], for which the H1.0 immunofluorescence intensity was 91.5.

For `C=CC1CN2CCC1CC2C(O)c1ccnc2ccc(OC)cc12.Cl.O` (stereo unspecified), the H1.0 immunofluorescence intensity was 96.8.

As for `Cl.c1ccc(C2CCCC2NC2=NCCCCCCCCCCC2)cc1` (stereo unspecified) [MDL 12,330A hydrochloride], the H1.0 immunofluorescence intensity is 85.7.

The values are drawn from the supplement of paper PMC7156485.
